# The supplement of paper PMC8728848
# This excerpt belongs to a sample that is enriched for the strongest signals.
# How the values were obtained:
# Assay in all cases: glycan array binding signal (z-score within array); higher = stronger binding
# Details in all cases: glycan notation: IUPAC condensed, linker removed
# [1] = biological target: Fuc(a1-2)Gal(b1-3)GlcNAc(b1-2)Man(a1-3)[Fuc(a1-2)Gal(b1-3)GlcNAc(b1-2)Man(a1-6)]Man(b1-4)GlcNAc(b1-4)GlcNAc
# Procedure, shortened: (§1)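 Arrays were curated from the Consortium for Functional Glycomics database, 3228 in total, and kept only where the protein sequence was available. Binding is expressed as a within-array Z-score. This score was averaged across arrays of the same protein sequence at different concentrations or buffers and across linkers, and negative values can be read as non-binding.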
# [2] = biological target: Fuc(a1-2)Gal(b1-3)[Fuc(a1-4)]GlcNAc(b1-2)Man(a1-3)[Fuc(a1-2)Gal(b1-3)[Fuc(a1-4)]GlcNAc(b1-2)Man(a1-6)]Man(b1-4)GlcNAc(b1-4)GlcNAc
# Procedure, shortened: as §1
# [3] = biological target: Fuc(a1-2)[Gal(a1-3)]Gal(b1-4)Glc
# Procedure, shortened: as §1
# [4] = biological target: Fuc(a1-2)[Gal(a1-4)]Gal(b1-4)GlcNAc
# Procedure, shortened: as §1
# [5] = biological target: Fuc(a1-2)[GalNAc(a1-4)]Gal(b1-4)GlcNAc
# Procedure, shortened: as §1
# [6] = biological target: Fuc(a1-3)[Gal(b1-4)]GlcNAc(b1-4)Gal(b1-4)[Fuc(a1-3)]GlcNAc
# Procedure, shortened: as §1
# [7] = biological target: Gal(a1-3)[Gal(a1-4)]Gal(b1-4)GlcNAc
# Procedure, shortened: as §1
# [8] = biological target: Gal(b1-2)Gal
# Procedure, shortened: as §1
# [9] = biological target: Gal(b1-4)GlcNAc(b1-2)Man(a1-3)[Gal(b1-4)GlcNAc(b1-2)Man(a1-6)]Man(b1-4)GlcNAc(b1-4)GlcNAc
# Procedure, shortened: as §1
# [10] = biological target: Gal(b1-4)GlcNAc(b1-3)Gal(b1-4)GlcNAc(b1-3)Gal(b1-4)GlcNAc
# Procedure, shortened: as §1
# [11] = biological target: Gal(b1-4)GlcNAc(b1-3)[GlcNAc(b1-6)]Gal(b1-4)GlcNAc
# Procedure, shortened: as §1
# [12] = biological target: Gal3S(b1-3)[Fuc(a1-4)]GlcNAc
# Procedure, shortened: as §1
# [13] = biological target: Gal3S6S(b1-4)GlcNAc6S
# Procedure, shortened: as §1
# [14] = biological target: GalNAc(a1-3)GalNAc
# Procedure, shortened: as §1
# [15] = biological target: GalNAc(b1-3)GalNAc
# Procedure, shortened: as §1
# [16] = biological target: Glc(a1-6)Glc(a1-6)Glc
# Procedure, shortened: as §1
# [17] = biological target: Glc(b1-6)Glc
# Procedure, shortened: as §1
# [18] = biological target: GlcA(b1-6)Gal
# Procedure, shortened: as §1
# [19] = biological target: GlcNAc(a1-4)Gal(b1-4)GlcNAc(b1-3)Gal(b1-4)GlcNAc(b1-3)Gal(b1-4)GlcNAc
# Procedure, shortened: as §1
# [20] = biological target: GlcNAc(a1-4)Gal(b1-4)GlcNAc(b1-3)Gal(b1-4)[Fuc(a1-3)]GlcNAc(b1-3)Gal(b1-4)[Fuc(a1-3)]GlcNAc
# Procedure, shortened: as §1
# [21] = biological target: GlcNAc(a1-6)Gal(b1-4)GlcNAc
# Procedure, shortened: as §1
# [22] = biological target: GlcNAc(b1-4)[GlcNAc(b1-6)]GalNAc
# Procedure, shortened: as §1
# [23] = biological target: Man(a1-6)Man
# Procedure, shortened: as §1
# [24] = biological target: Neu5Ac(a2-3)Gal(b1-3)GlcNAc(b1-3)Gal(b1-3)GlcNAc
# Procedure, shortened: as §1
# [25] = biological target: Neu5Ac(a2-3)Gal(b1-3)GlcNAc6S
# Procedure, shortened: as §1
# [26] = biological target: Neu5Ac(a2-3)Gal(b1-4)[Fuc(a1-3)]GlcNAc(b1-3)Gal(b1-4)GlcNAc
# Procedure, shortened: as §1
# [27] = biological target: Neu5Ac(a2-3)Gal(b1-4)[Fuc(a1-3)]GlcNAc(b1-6)[Gal(b1-3)]GalNAc
# Procedure, shortened: as §1
# [28] = biological target: Neu5Ac(a2-3)Gal6S(b1-4)[Fuc(a1-3)]GlcNAc
# Procedure, shortened: as §1
# [29] = biological target: Neu5Ac(a2-3)GalNAc
# Procedure, shortened: as §1
# [30] = biological target: Neu5Ac(a2-6)Gal(b1-4)GlcNAc(b1-3)Gal(b1-4)GlcNAc(b1-3)Gal(b1-4)GlcNAc
# Procedure, shortened: as §1
# [31] = biological target: Neu5Ac(a2-8)Neu5Ac
# Procedure, shortened: as §1
# [32] = biological target: Neu5Ac(b2-6)GalNAc
# Procedure, shortened: as §1
binder,measurement,setting,value
"MRCL (Homo sapiens), NP_872425.1 (protein) ATKVHFPFHTCDLRIDGDCFMVSSEADTYYRARMKCQRKGGVLAQIKSQKVQDILAFYLGRLETTNEVTDSDFETRNFWIGLTYKTAKDSFRWATGEHQAFTSFAFGQPDNHGLVWLSAAMGFGNCVELQASAAFNWNNQRCKTRNRYICQFAQEHISRWGPGS",glycan array binding signal (z-score),[1],3.42
same,glycan array binding signal (z-score),[2],0.034
same,glycan array binding signal (z-score),[3],2.33
same,glycan array binding signal (z-score),[4],-0.456
same,glycan array binding signal (z-score),[5],3.1
same,glycan array binding signal (z-score),[6],-0.365
same,glycan array binding signal (z-score),[7],0.889
same,glycan array binding signal (z-score),[8],-0.726
same,glycan array binding signal (z-score),[9],-0.358
same,glycan array binding signal (z-score),[10],4.88
same,glycan array binding signal (z-score),[11],4.12
same,glycan array binding signal (z-score),[12],-0.239
same,glycan array binding signal (z-score),[13],0.67
same,glycan array binding signal (z-score),[14],-0.581
same,glycan array binding signal (z-score),[15],-0.074
same,glycan array binding signal (z-score),[16],-0.679
same,glycan array binding signal (z-score),[17],-0.712
same,glycan array binding signal (z-score),[18],0.237
same,glycan array binding signal (z-score),[19],1.88
same,glycan array binding signal (z-score),[20],1.11
same,glycan array binding signal (z-score),[21],5.62
same,glycan array binding signal (z-score),[22],-0.523
same,glycan array binding signal (z-score),[23],0.948
same,glycan array binding signal (z-score),[24],-0.295
same,glycan array binding signal (z-score),[25],-0.562
same,glycan array binding signal (z-score),[26],-0.637
same,glycan array binding signal (z-score),[27],-0.645
same,glycan array binding signal (z-score),[28],-0.64
same,glycan array binding signal (z-score),[29],-0.424
same,glycan array binding signal (z-score),[30],-0.367
same,glycan array binding signal (z-score),[31],-0.294
same,glycan array binding signal (z-score),[32],5.61
